Over roughly 35,000 sequences, “fluorescence intensity (a.u.)” has its median near 10,000; the highest 2% begin near 52,000. Many of the other results were omitted from the sample, so the highest values are more common in it than they were.
Molecular target: T1, OsWOX13 (Oryza sativa, UniProt Q5QMM3 1-267)
T1 sequence: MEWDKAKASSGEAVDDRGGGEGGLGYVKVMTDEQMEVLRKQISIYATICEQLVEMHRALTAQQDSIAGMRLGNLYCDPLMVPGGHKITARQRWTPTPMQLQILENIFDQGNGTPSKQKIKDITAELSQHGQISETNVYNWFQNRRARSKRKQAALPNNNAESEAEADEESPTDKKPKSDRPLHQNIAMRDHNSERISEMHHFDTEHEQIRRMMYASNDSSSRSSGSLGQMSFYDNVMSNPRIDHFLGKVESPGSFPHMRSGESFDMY
Test: protein-binding microarray (RPBM); PBS, 2% BSA, 51.3 ng/ul salmon testes DNA, 50 uM zinc acetate, 200 nM TF, 25 C, 1 h; high values mean tight binding
Settings: protein: recombinant; tags: N-terminal polyhistidine and DsRed monomer fusion (pET32a); label: CyDye5-dUTP incorporated in the synthesized complementary strand; 3' TTTTT single-stranded linker to array surface; dsDNA, one strand shown
In short: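 Transcription factors were made in E. coli BL21-CodonPlus as N-terminal fusions to a polyhistidine tag and DsRed, then purified on Ni–NTA. After primer extension with Cy5-dUTP and blocking with 2% BSA, a custom Agilent array was exposed for 1 h at 25 °C to 200 nM protein in PBS, 2% BSA, salmon testes DNA and 50 µM zinc acetate. Washed arrays were scanned on an Axon 4000B, and the binding signal is per-feature fluorescence intensity in arbitrary units.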

Going from “CCATTTCTTGCTGATGATTGATGATGAACATTTCTAATAGCGGAGTCACCTAGTGCAG” to “TACTATGATTTTCTTTGAATTCAGGTCCTTGCGATTCCAGCGGAGTCACCTAGTGCAG”, the binding signal falls from 27400 fluorescence intensity (a.u.) to 3510 fluorescence intensity (a.u.).

Compared with “TGGATAATTAAGCTCATGAGACGACAACGAACAATGAATGCGGAGTCACCTAGTGCAG”, “AGATGTTTGAATAATTGATACAATATCAGGAGCGAATATGCGGAGTCACCTAGTGCAG” is lower in binding signal: 8610 fluorescence intensity (a.u.) for the first, 4430 fluorescence intensity (a.u.) for the second.

Going from “TGAAATTTCTCTTCATTTTGTTTTAAATCCTGGACAGACACGGAGTCACCTAGTGCAG” to “CAACCAATAAATTAGAACTCCATCTCGATCATGGTGTTATCGGAGTCACCTAGTGCAG”, the binding signal rises from 3370 fluorescence intensity (a.u.) to 4370 fluorescence intensity (a.u.).

Compared with “GGCTTGATTTATTGATTTGTTCTTTAGTACTCCAGTTCAACGGAGTCACCTAGTGCAG”, “ATAAATTAGCACCCACCTCTGCCTTCCTACCTTCCCCTCCCGGAGTCACCTAGTGCAG” is lower in binding signal: 25700 fluorescence intensity (a.u.) for the first, 24900 fluorescence intensity (a.u.) for the second.

Going from “GAGAGAGAGATCAGCACATGATTGATTAAATATTAGCTTACGGAGTCACCTAGTGCAG” to “TTAATTGGATATATGATGTTGCAAATTTGCCTATTCAGAACGGAGTCACCTAGTGCAG”, the binding signal rises from 19100 fluorescence intensity (a.u.) to 27000 fluorescence intensity (a.u.).

First: GCATGAAGACATCAATTAATTAATTGCATGGTTACATGCACGGAGTCACCTAGTGCAG
Second: TCCATAATTAGCAGCTGATTACTGTAGTATTACTGTAGCACGGAGTCACCTAGTGCAG
The binding signal of the first is lower: 37200 fluorescence intensity (a.u.) for the first, 60800 fluorescence intensity (a.u.) for the second.

Compared with “TCCATAATTAGCGGCTGATTACTGTAGCATCACTGTAGCACGGAGTCACCTAGTGCAG”, “TGTAATAGTGGGTTAATTAATTAGCTTGCCAGCTTCAGGGCGGAGTCACCTAGTGCAG” is lower in binding signal: 31200 fluorescence intensity (a.u.) for the first, 21900 fluorescence intensity (a.u.) for the second.

Compared with “CCTAATTAATCCATAATTATCAAAAGTTTACTGTAGCATCCGGAGTCACCTAGTGCAG”, “ATTAATCCACAATTATCAAAAGTTTACTGTAGCATCACATCGGAGTCACCTAGTGCAG” is lower in binding signal: 62800 fluorescence intensity (a.u.) for the first, 5730 fluorescence intensity (a.u.) for the second.

Compared with “TCATCAGTTAATTAATACATGCATATTATATTATATAGGGCGGAGTCACCTAGTGCAG”, “AATAATTAATTAATCATAGCTTGCAACTGCATATGTAGGGCGGAGTCACCTAGTGCAG” is higher in binding signal: 20200 fluorescence intensity (a.u.) for the first, 56700 fluorescence intensity (a.u.) for the second.

Going from “ATGATTAGCAGCTGATTACTGTAGCATTACTGTAGCAAATCGGAGTCACCTAGTGCAG” to “ATTAATCCATAATTAGCAAATGTTTACTGTAGCATCACATCGGAGTCACCTAGTGCAG”, the binding signal falls from 45200 fluorescence intensity (a.u.) to 13800 fluorescence intensity (a.u.).

First: TTGGTGTAATTGACATGCGGGCCCACAATTTTATTATTTTCGGAGTCACCTAGTGCAG
Second: ATTGATAACGGCAGACTAACTGATACGACAGAGATGGTCACGGAGTCACCTAGTGCAG
The binding signal of the first is higher: 23800 fluorescence intensity (a.u.) for the first, 7620 fluorescence intensity (a.u.) for the second.

Going from “CCGGATTGCTGGATCATTTTCTTCTCGGCCCATTGGACTCCGGAGTCACCTAGTGCAG” to “ATGATTACTAAAACTGTACTTAAAGGCAATGGTTTCTGTACGGAGTCACCTAGTGCAG”, the binding signal rises from 3410 fluorescence intensity (a.u.) to 13900 fluorescence intensity (a.u.).

Going from “CATTGATTGGATCGTACGCTTGTGTTGCATGACCAATGATCGGAGTCACCTAGTGCAG” to “AATCCATGATTATCACATATTTACTGTAGAACTACATTGTCGGAGTCACCTAGTGCAG”, the binding signal falls from 44200 fluorescence intensity (a.u.) to 11200 fluorescence intensity (a.u.).

First: TTAAATATAGTTAATTAAACTAGCTAGCTCCTCCGATCCTCGGAGTCACCTAGTGCAG
Second: CTCTCTCCTTGGCCTCTTCCTCCCTGGTCGGTAGCGCAGCCGGAGTCACCTAGTGCAG
The binding signal of the first is lower: 12800 fluorescence intensity (a.u.) for the first, 59600 fluorescence intensity (a.u.) for the second.

First: CAAAATTGGCTCCTCACCCTTGTGCAGATGCAGCCTTCTTCGGAGTCACCTAGTGCAG
Second: GTAGGATTGGATGGATATAGGAGCCTGCCTTGCCTTCCTCCGGAGTCACCTAGTGCAG
The binding signal of the first is higher: 13700 fluorescence intensity (a.u.) for the first, 6030 fluorescence intensity (a.u.) for the second.

Compared with “CTTTGTAGACTGACAGTGATAGTATTGTACTGCTATACGTCGGAGTCACCTAGTGCAG”, “TGGGCGGTTAATTTGACTTCGATGTTCAGTACCTTGTGGGCGGAGTCACCTAGTGCAG” is lower in binding signal: 9250 fluorescence intensity (a.u.) for the first, 4180 fluorescence intensity (a.u.) for the second.

First: CTAGTAATAACACTGACATCAATTAGCAATTTAGCATCCGCGGAGTCACCTAGTGCAG
Second: CTTGGCTGAAACAAATCAATTAACATCACAAACAGGAGAACGGAGTCACCTAGTGCAG
The binding signal of the first is higher: 13200 fluorescence intensity (a.u.) for the first, 11300 fluorescence intensity (a.u.) for the second.

First: ATATAATTACAATACAATCGTAGTGTAATTACACTGTAACCGGAGTCACCTAGTGCAG
Second: ACATTAATGATTAGAGACCATATTGTCATCAACTATTGTACGGAGTCACCTAGTGCAG
The binding signal of the first is lower: 14800 fluorescence intensity (a.u.) for the first, 30800 fluorescence intensity (a.u.) for the second.

Going from “TCATCGTGGTATTAATTATTTAATAATTATAAATATATTTCGGAGTCACCTAGTGCAG” to “TTCGGTTTTATTTTAATTGACATTTTGGACAATGATACGGCGGAGTCACCTAGTGCAG”, the binding signal rises from 10200 fluorescence intensity (a.u.) to 27900 fluorescence intensity (a.u.).

Going from “TCATAACTATTTTAATTGACATACAAACAATGAGGCGGCACGGAGTCACCTAGTGCAG” to “TAATGCTTAATTAATCTCAATATAATCGCGTGCTTTGTTTCGGAGTCACCTAGTGCAG”, the binding signal falls from 58300 fluorescence intensity (a.u.) to 7810 fluorescence intensity (a.u.).

First: AATAATCATACTAATTATATAAGTATATACTAAATATTATCGGAGTCACCTAGTGCAG
Second: GTTAATGATTAATTAGAGCATTTGTTGTCTCAACTATTGTCGGAGTCACCTAGTGCAG
The binding signal of the first is lower: 7370 fluorescence intensity (a.u.) for the first, 58600 fluorescence intensity (a.u.) for the second.

First: TCGTAAATTAATTATTAATAATATACTAATGGTATCCCCACGGAGTCACCTAGTGCAG
Second: CTTAATTAATATAATCGGCAGGAGCTCACTGTTTGTTAACCGGAGTCACCTAGTGCAG
The binding signal of the first is higher: 53900 fluorescence intensity (a.u.) for the first, 52800 fluorescence intensity (a.u.) for the second.

First: ACATCATTGACATAATATGATTTAACAACAAACAATTTAGCGGAGTCACCTAGTGCAG
Second: ACATTAATGATTAGAGACTATATTGTCTCTAACTGTTGTACGGAGTCACCTAGTGCAG
The binding signal of the first is lower: 34800 fluorescence intensity (a.u.) for the first, 39900 fluorescence intensity (a.u.) for the second.

Compared with “GCACCGTTGATGAAATTGCCGTTAGAATTTCGATCATCCCCGGAGTCACCTAGTGCAG”, “GGTAATGATTTAACACCACCTAATTTATTTTGAACAAGCTCGGAGTCACCTAGTGCAG” is higher in binding signal: 4810 fluorescence intensity (a.u.) for the first, 20500 fluorescence intensity (a.u.) for the second.

First: CATGTCTCAATAAATTGATCGTTGGCAAAATCGGTTAGTCCGGAGTCACCTAGTGCAG
Second: AATTAAATTTTAACTATTAATATTATATTTTATAAATATTCGGAGTCACCTAGTGCAG
The binding signal of the first is lower: 4980 fluorescence intensity (a.u.) for the first, 6480 fluorescence intensity (a.u.) for the second.

Going from “TATTAATTTAATAAAATTAATTTGGTAATGTAAATATTATCGGAGTCACCTAGTGCAG” to “TGCATTAATTATTGGAGAGTGCGGTCTCCTCTCCTCCCTCCGGAGTCACCTAGTGCAG”, the binding signal rises from 15600 fluorescence intensity (a.u.) to 23200 fluorescence intensity (a.u.).

First: TGGAATTTTGAGTGTGTGATTGCGTTATTACGTTGCAAGTCGGAGTCACCTAGTGCAG
Second: ATATAATTAATTAAAATATTAATTATTATTTGTAAAATGGCGGAGTCACCTAGTGCAG
The binding signal of the first is lower: 3550 fluorescence intensity (a.u.) for the first, 65500 fluorescence intensity (a.u.) for the second.

First: GGTAATTTGTCCGGTATTGAAAGTTTAGGGTGAGCAATGTCGGAGTCACCTAGTGCAG
Second: TTAATAATTATTGTAAAATTTAATTTATATTTATTTGAATCGGAGTCACCTAGTGCAG
The binding signal of the first is higher: 22900 fluorescence intensity (a.u.) for the first, 22600 fluorescence intensity (a.u.) for the second.

First: CCATTAATTAATTAACCTGCAGCCTCAATTATTTGGTCTCCGGAGTCACCTAGTGCAG
Second: TTTAATTAAATTTAACATTAAATATATTTTGACTATTTGTCGGAGTCACCTAGTGCAG
The binding signal of the first is higher: 57600 fluorescence intensity (a.u.) for the first, 53000 fluorescence intensity (a.u.) for the second.

First: GAAGTGATTGATATTTGAGCAATTAGTCCGTTGTCAGGGTCGGAGTCACCTAGTGCAG
Second: AAACATTAATTTGTTTTATAATATATTATAAATGACTATACGGAGTCACCTAGTGCAG
The binding signal of the first is higher: 62400 fluorescence intensity (a.u.) for the first, 15500 fluorescence intensity (a.u.) for the second.

“ATTAATTTGACCAACTTCATTCAACATGTAACATGGTCTCCGGAGTCACCTAGTGCAG” was tested, and the binding signal was 16600 fluorescence intensity (a.u.).

Source: article PMC7819943, “Rice protein-binding microarrays: a tool to detect cis-acting elements near promoter regions in rice”
